# Assay outcomes: PubChem, Broad Institute
# These entries were drawn from the full list.
# Vaccinia stage = blocks a specific stage of Vaccinia orthopoxvirus infection | Vaccinia-infected cells, mCherry/Venus stage reporter fluorescence; stronger effect = lower value | activity change (mCherry), % (no concentration beside the values) | hit rate 0.01% among 89,000 | AID 1053133; in the data active = activity change below about -37%, passing the limit was not always enough; tested in A549 cells
# An asterisk follows results filed as active.
SMILES,Vaccinia stage
CO[C@@H]1CN(C)C(=O)c2ccc(NC(=O)c3ccccc3)cc2OC[C@H](C)NC[C@H]1C,13.7
CCCNC(=O)N(C)C[C@@H]1Oc2ncc(C3=CCCC3)cc2C(=O)N([C@@H](C)CO)C[C@H]1C,2.1
COc1ccccc1C(=O)Nc1ccc2c(c1)C(=O)N(C)C[C@@H](OC)[C@@H](C)CN[C@@H](C)CO2,-0.9
O=C(C[C@H]1CC[C@@H]2[C@H](COC[C@@H](O)CN2Cc2ccc(F)cc2)O1)N1CCc2ccccc2C1,-11.0
COCC(=O)Nc1ccc2c(c1)C(=O)N(C)[C@H]1CC[C@H](CC(=O)Nc3ccccc3OC)O[C@@H]1CO2,1.7
COc1cccc(CN2[C@H](CO)[C@@H](c3ccccc3)C23CN(Cc2ccccc2OC)C3)c1,-29.0
COc1ccc2c3c([nH]c2c1)[C@H](CO)N(C(=O)Nc1c(C)noc1C)CC31CN(CC2CC2)C1,6.6
COCC(=O)N1CC2(C1)[C@@H](c1ccc(C3=CCCC3)cc1)[C@H](CO)N2C(=O)COC,12.8
CCCN1[C@@H]2c3ccc(-c4ccccc4)c(=O)n3C[C@@H]2[C@@H](CO)[C@@H]1C(=O)OC,10.3
O=C(c1cccnc1)N1CC[C@@H]2[C@H]1c1cc(-c3cccc(F)c3)ccc1N[C@@H]2CO,9.8
Cc1ccc(S(=O)(=O)N[C@@H]2CC[C@H](CCNC(=O)c3ccccc3F)O[C@H]2CO)cc1,-6.4
COc1ccc(CN(C)C[C@H]2OCCCC[C@@H](C)Oc3ccc(NC(=O)c4ccccc4)cc3C(=O)N([C@H](C)CO)C[C@H]2C)cc1,-16.1
